Assay results as given in PubChem BioAssay AID1159580 (chemical genetic matrix, 2015).
“And” between values parts separate entries of the source, which are not always exact repeats. Equal values may be shown once. About 2,000 (36%) of roughly 5,500 compounds were called active. Another 18% or so got no clear call; they are omitted. Rule as the data show it: active = normalized growth mostly below about 0.91 (no sharp cut-off); inconclusive = no clear call, values can overlap the other calls; inactive = mostly above about 0.92. This is one part of the list.

Test: chemical genetic growth profiling, strain panel (AID 1159580);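 also: tested at 20 µM; growth read once vehicle control cultures reached saturation at 30 °C; 1 = growth at the plate median or of vehicle wells; lower values mean less growth of the strain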
Conditions: S. cerevisiae deletion strains, growth OD

Measured: normalized growth

O=C(O)CN1C(=O)c2cccc3cccc(c23)C1=O
inactive: locus YAL013W, strain DEP1, hits give low values 1 | locus YAL021C, strain ccr4, hits give low values 0.956 | locus YAL026C, strain drs2, hits give low values 0.987 | locus YAL030W, strain snc1, hits give low values 0.986 | locus YBL061C, strain skt5, hits give low values 0.973 | locus YBR009C, strain hhf1, hits give low values 0.985 | locus YBR021W, strain FUR4, hits give low values 1 | locus YBR023C, strain chs3, hits give low values 0.976 | locus YBR171W, strain sec66, hits give low values 0.968 | locus YBR229C, strain ROT2, hits give low values 1.01 | locus YBR231C, strain swc5, hits give low values 0.986 | locus YBR279W, strain paf1, hits give low values 0.978 | locus YCL011C, strain gbp2, hits give low values 0.975 | locus YCL016C, strain dcc1, hits give low values 0.982 | locus YCL029C, strain bik1, hits give low values 0.978 | locus YCL061C, strain MRC1, hits give low values 0.985 | locus YCL069W, strain vba3, hits give low values 0.99 | locus YCR088W, strain abp1, hits give low values 1.01 | locus YDL005C, strain med2, hits give low values 0.974 | locus YDL035C, strain GPR1, hits give low values 0.994 | locus YDL040C, strain nat1, hits give low values 0.982 | locus YDL074C, strain BRE1, hits give low values 1.05 | locus YDL101C, strain DUN1, hits give low values 1.01 | locus YDL134C, strain PPH21, hits give low values 0.994 | locus YDL185W, strain tfp1, hits give low values 0.964 | locus YDL192W, strain arf1, hits give low values 0.991 | locus YDR001C, strain nth1, hits give low values 0.979 | locus YDR069C, strain doa4, hits give low values 0.993 | locus YDR101C, strain arx1, hits give low values 0.998 | locus YDR137W, strain rgp1, hits give low values 0.938 | locus YDR159W, strain sac3, hits give low values 0.993 | locus YDR162C, strain NBP2, hits give low values 0.982 | locus YDR195W, strain ref2 1.01 | locus YDR297W, strain sur2, hits give low values 0.979 | locus YDR318W, strain mcm21, hits give low values 0.978 | locus YDR334W, strain swr1, hits give low values 0.967 | locus YDR335W, strain msn5, hits give low values 0.985 | locus YDR388W, hits give low values 0.994 | locus YDR392W, strain spt3, hits give low values 0.811 | locus YDR502C, strain sam2, hits give low values 0.998 | locus YEL003W, strain gim4, hits give low values 0.99 | locus YEL037C, strain rad23, hits give low values 0.982 | locus YEL061C, strain CIN8 (second series), hits give low values 0.974 | locus YEL061C, strain CIN8, hits give low values 1.01 | locus YER015W, strain faa2, hits give low values 0.998 | locus YER016W, strain bim1, hits give low values 0.996 | locus YER110C, hits give low values 0.977 | locus YER111C, strain swi4, hits give low values 0.975 | locus YER155C, strain BEM2 (second series), hits give low values 0.954 | locus YER155C, strain BEM2, hits give low values 0.999 | locus YER167W, strain BCK2, hits give low values 0.991 | locus YFR010W, strain ubp6, hits give low values 0.968 | locus YGL078C, strain dbp3, hits give low values 0.986 | locus YGL086W, strain mad1, hits give low values 1 | locus YGL167C, strain pmr1, hits give low values 0.987 | locus YGL173C, strain kem1, hits give low values 0.983 | locus YGL227W, strain vid30, hits give low values 0.996 | locus YGL240W, strain doc1, hits give low values 1 | locus YGL248W, strain PDE1, hits give low values 1.02 | locus YGL253W, strain hxk2, hits give low values 0.984 | locus YGR135W, strain pre9, hits give low values 0.966 | locus YGR252W, strain gcn5, hits give low values 1.04 | locus YHR013C, strain ard1, hits give low values 0.909 | locus YHR027C, strain rpn1, hits give low values 0.985 | locus YHR030C, strain SLT2, hits give low values 0.99 and 0.965 | locus YHR079C, strain IRE1 (second series), hits give low values 0.984 | locus YHR079C, strain IRE1, hits give low values 0.972 | locus YHR094C, strain hxt1, hits give low values 0.994 | locus YHR129C, strain ARP1, hits give low values 0.994 | locus YHR142W, strain chs7, hits give low values 0.944 | locus YHR200W, strain rpn10, hits give low values 0.972 | locus YIL066C, strain RNR3, hits give low values 1.01 | locus YIL073C, strain SPO22, hits give low values 0.897 | locus YIL125W, strain kgd1, hits give low values 0.989 | locus YIR030C, strain dcg1, hits give low values 0.985 | locus YJL092W, strain hpr5, hits give low values 0.981 | locus YJL095W, strain BCK1 (second series), hits give low values 0.986 | locus YJL095W, strain BCK1, hits give low values 1.04 and 0.965 | locus YJL115W, strain asf1, hits give low values 0.982 | locus YJL129C, strain trk1, hits give low values 0.988 | locus YJL134W, strain LCB3, hits give low values 0.998 | locus YJL154C, strain vps35, hits give low values 1.01 | locus YJL164C, strain tpk1, hits give low values 0.989 | locus YJL166W, strain qcr8, hits give low values 0.953 | locus YJL168C, strain set2, hits give low values 0.993 | locus YJL187C, strain SWE1 (second series), hits give low values 1.04 | locus YJL187C, strain SWE1, hits give low values 0.976
